From PubChem BioAssay (NCATS)
Inconclusive results are not listed. Values without a mark were called inactive. Calls come from the whole dose curve; as a rule, active = well fitted inhibition curve with a large enough effect; inconclusive = small, poorly fitted or top-dose-only effect; inactive = flat fitted curve, though single readings scatter.

Test system: HaCat
Experiment: Cytotoxic Profiling of Annotated Libraries Using Quantitative High-Throughput Screening (AID 1296008); note: nearly all actives have a fitted effect of over 60% in size
Settings: Five cell lines viability, CellTiter-Glo ATP luminescence, 48-72 h; max response: active compounds read low
Method in brief: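 Cells exposed to compounds for 48 or 72 hr at 37 degrees Celsius. Viability read as ATP-coupled luminescence with CellTiter-Glo after 10 min at room temperature.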
% is set by controls: 0 for no effect and ±100 for the full control effect.

| Compound | max response [%] |
| --- | --- |
| CC1=C(C(=O)OC2CCCCC2)C(c2ccc([N+](=O)[O-])cc2)C2=C(CC(C)(C)CC2=O)N1 (stereo unspecified) | -9.38 |
| CCO[C@H]1CN(C2CCC(O)(c3ccc4c(c3)OCO4)CC2)C[C@@H]1NC(=O)CNC(=O)c1cccc(C(F)(F)F)c1 (stereo partly specified) | 1.49 |
| Cc1cnn(-c2ccccc2)c1NC(=O)COCc1ccccc1 | 3.62 |
| Fc1ccc(-c2nc(-c3c(F)cccc3F)[nH]c2-c2ccncc2)cc1 | -17.9 |
| Cc1cn2c(n1)Cc1ccc(Cl)cc1C(c1ccc(N)cc1)=N2 | 1.21 |
| CCn1c(N)c(C(=O)NC)c(=O)c2ccc(C#CC(C)(O)COC)nc21 (stereo unspecified) | -27.4 |
| COc1ccc(NC(=O)c2ccc(C(=N)N(C)C)cc2)c(C(=O)Nc2ccc(Cl)cn2)c1 | -16.4 |
| CC1(C)CC[C@]23CO[C@@]4(CCC5[C@@]6(C)CC[C@H](O[C@@H]7OC[C@H](O[C@@H]8O[C@H](CO)[C@@H](O)[C@H](O)[C@H]8O[C@@H]8OC[C@@H](O)[C@H](O)[C@H]8O)[C@H](O)[C@H]7O)[C@@](C)(CO)C6CC[C@@]5(C)[C@]4(C)CC2=O)[C@@H]3C1 (stereo partly specified) | 2.87 |
| CC(C)(C)C1CCN(C(=O)n2ncc(C(O)(c3ccccc3)c3ccccc3)n2)CC1 | -7.63 |
| CN(C)[C@@H]1CCc2[nH]c3ccc(NC(=O)c4ccc(F)cc4)cc3c2C1 | -11.8 |
| O=C(NCCN1CCC(n2c(=O)[nH]c3ccccc32)CC1)c1ccc2ccccc2c1 | -42.4 |
